In ChEMBL document CHEMBL1961873, “Compounds: GSK PKIS; Assays: Nanosyn kinase panel” (2012):

Biological target: MAP/microtubule affinity-regulating kinase 3 (Homo sapiens) (UniProt P27448);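 further: reported values are averaged percent inhibition of MARK3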
Settings: at 1 µM

MAP/microtubule affinity-regulating kinase 3 (Homo sapiens), sequence (P27448 whole entry, looked up): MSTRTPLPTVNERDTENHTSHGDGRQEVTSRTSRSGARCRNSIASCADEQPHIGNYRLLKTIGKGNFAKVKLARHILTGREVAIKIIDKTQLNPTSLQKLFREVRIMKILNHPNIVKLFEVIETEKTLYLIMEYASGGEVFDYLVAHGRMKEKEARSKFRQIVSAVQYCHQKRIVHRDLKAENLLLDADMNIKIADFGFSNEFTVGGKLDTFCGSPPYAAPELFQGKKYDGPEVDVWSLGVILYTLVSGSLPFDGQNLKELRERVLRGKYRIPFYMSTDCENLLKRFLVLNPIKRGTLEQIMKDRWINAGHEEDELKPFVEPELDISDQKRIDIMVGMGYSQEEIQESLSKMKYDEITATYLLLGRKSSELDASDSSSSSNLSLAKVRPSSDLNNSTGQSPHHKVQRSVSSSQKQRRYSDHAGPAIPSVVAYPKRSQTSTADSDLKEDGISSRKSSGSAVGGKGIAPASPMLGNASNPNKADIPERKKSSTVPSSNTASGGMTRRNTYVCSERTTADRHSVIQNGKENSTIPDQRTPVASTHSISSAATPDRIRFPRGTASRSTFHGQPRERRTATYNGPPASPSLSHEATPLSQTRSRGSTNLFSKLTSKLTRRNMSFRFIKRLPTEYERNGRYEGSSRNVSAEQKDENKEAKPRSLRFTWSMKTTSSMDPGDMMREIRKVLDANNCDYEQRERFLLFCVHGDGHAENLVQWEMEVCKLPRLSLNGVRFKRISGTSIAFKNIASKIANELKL

SMILES	inhibition [%]
COc1cc2c(cc1Nc1nc(Nc3ccsc3C(N)=O)c3cc[nH]c3n1)N(C(=O)CN(C)C)CCC2	4.97
NS(=O)(=O)c1ccc(N/C=C2\C(=O)Nc3ccc4ncsc4c32)cc1	42.9
Fc1ccc(-c2ncn(C3CCNCC3)c2-c2ccnc(Oc3ccccc3)n2)cc1	-0.46
Nc1nonc1-c1nc2cnccc2n1C1CCCCC1	24.2
NC(=O)c1sc(-n2cnc3cc(C(F)(F)F)ccc32)cc1OCc1ccccc1Br	0.82
CCn1c(-c2nonc2N)nc2c(C#CC(C)(C)O)ncc(OCC3CCNCC3)c21	68.8
COc1cccc(COc2cc(-n3cnc4ccccc43)sc2C(N)=O)c1	2.02
CCn1c(-c2nonc2N)nc2c(C#CC(C)(C)O)ncc(OC[C@@H]3CCCN3)c21	67.9
CCn1c(-c2nonc2N)nc2c(C#CC(C)(C)O)nc(O[C@@H](CN)c3ccccc3)cc21	101
NS(=O)(=O)c1ccc(-c2ccc3c(NC(=O)C4CC4)n[nH]c3c2)cc1	5.56
CCn1c(-c2nonc2N)nc2c(C#CCN)ncc(OCCCN)c21	11.4
Cc1cc(-c2ccco2)cc(C)c1/C=C/c1cncc(-c2nn[nH]n2)c1	1.64
COc1cccc(-n2ncc3c(N/N=C/c4ccncc4)ncnc32)c1	7.7
COc1cc(C=NNc2ncnc3c2cnn3Cc2ccccc2)ccc1O	4.6

Biological target: T1, MAP/microtubule affinity-regulating kinase 4 (Homo sapiens) (UniProt Q96L34);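 further: values are averaged percent inhibition of MARK4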
T1 sequence (whole entry): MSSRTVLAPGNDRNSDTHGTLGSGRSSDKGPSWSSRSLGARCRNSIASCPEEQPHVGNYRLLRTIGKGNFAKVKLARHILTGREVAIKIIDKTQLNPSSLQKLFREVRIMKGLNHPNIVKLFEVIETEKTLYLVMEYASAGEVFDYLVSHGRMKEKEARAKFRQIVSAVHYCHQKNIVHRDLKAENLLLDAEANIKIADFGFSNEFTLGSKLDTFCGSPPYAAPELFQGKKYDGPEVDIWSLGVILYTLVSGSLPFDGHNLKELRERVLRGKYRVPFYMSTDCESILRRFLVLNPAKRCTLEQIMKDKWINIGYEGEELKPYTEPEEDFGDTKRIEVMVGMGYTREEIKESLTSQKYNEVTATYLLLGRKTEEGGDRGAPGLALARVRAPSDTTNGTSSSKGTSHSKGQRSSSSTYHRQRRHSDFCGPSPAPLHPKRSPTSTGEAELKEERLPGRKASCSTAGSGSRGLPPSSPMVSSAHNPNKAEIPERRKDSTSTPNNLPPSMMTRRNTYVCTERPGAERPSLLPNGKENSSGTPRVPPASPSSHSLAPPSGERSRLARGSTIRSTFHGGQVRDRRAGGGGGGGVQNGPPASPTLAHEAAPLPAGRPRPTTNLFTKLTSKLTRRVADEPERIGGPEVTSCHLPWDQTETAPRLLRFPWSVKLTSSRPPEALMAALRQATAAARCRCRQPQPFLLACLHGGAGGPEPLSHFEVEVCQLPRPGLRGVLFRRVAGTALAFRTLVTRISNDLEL
Settings: at 0.1 µM

SMILES	inhibition [%]
COc1cc2c(cc1Nc1nc(Nc3ccsc3C(N)=O)c3cc[nH]c3n1)N(C(=O)CN(C)C)CCC2	0.47
NS(=O)(=O)c1ccc(N/C=C2\C(=O)Nc3ccc4ncsc4c32)cc1	11
Fc1ccc(-c2ncn(C3CCNCC3)c2-c2ccnc(Oc3ccccc3)n2)cc1	1.68
Nc1nonc1-c1nc2cnccc2n1C1CCCCC1	2.83
NC(=O)c1sc(-n2cnc3cc(C(F)(F)F)ccc32)cc1OCc1ccccc1Br	2.12
CCn1c(-c2nonc2N)nc2c(C#CC(C)(C)O)ncc(OCC3CCNCC3)c21	10.5
COc1cccc(COc2cc(-n3cnc4ccccc43)sc2C(N)=O)c1	1.15
CCn1c(-c2nonc2N)nc2c(C#CC(C)(C)O)ncc(OC[C@@H]3CCCN3)c21	11.6
CCn1c(-c2nonc2N)nc2c(C#CC(C)(C)O)nc(O[C@@H](CN)c3ccccc3)cc21	74.5
NS(=O)(=O)c1ccc(-c2ccc3c(NC(=O)C4CC4)n[nH]c3c2)cc1	0.63
CCn1c(-c2nonc2N)nc2c(C#CCN)ncc(OCCCN)c21	3.8
Cc1cc(-c2ccco2)cc(C)c1/C=C/c1cncc(-c2nn[nH]n2)c1	1.35
COc1cccc(-n2ncc3c(N/N=C/c4ccncc4)ncnc32)c1	1.15
COc1cc(C=NNc2ncnc3c2cnn3Cc2ccccc2)ccc1O	1.11
